Holding throughout (assay): DAPPL (digital affinity profiling via proximity ligation, sequencing); 10 mM Tris-HCl pH 7.5, 50 mM NaCl, 1 mM DTT, 4% glycerol, room temperature, 30 min; GST-TFs on glutathione beads, 16-mer random dsDNA library, 0.1% formaldehyde crosslink after washing; high values mean tight binding
Common to all, as to conditions: protein: recombinant; tags: N-terminal GST; dsDNA, one strand shown

One experiment has as its target T1, FLI1 (Homo sapiens, UniProt Q01543 1-452).
T1 sequence: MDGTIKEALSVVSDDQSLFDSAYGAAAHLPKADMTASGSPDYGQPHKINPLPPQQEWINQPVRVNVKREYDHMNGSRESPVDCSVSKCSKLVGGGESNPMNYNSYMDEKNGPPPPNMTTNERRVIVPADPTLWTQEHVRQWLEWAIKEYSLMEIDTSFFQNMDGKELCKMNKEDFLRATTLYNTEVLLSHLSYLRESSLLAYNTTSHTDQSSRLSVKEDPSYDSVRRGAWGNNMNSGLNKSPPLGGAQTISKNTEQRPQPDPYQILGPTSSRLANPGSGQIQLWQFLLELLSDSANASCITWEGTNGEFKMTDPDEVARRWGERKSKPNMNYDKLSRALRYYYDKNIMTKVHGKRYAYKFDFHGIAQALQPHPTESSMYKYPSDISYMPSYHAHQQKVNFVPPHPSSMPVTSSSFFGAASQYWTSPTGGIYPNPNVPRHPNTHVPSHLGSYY
The gist of the method:
(§1)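 Each value of binding signal is a hexamer's read frequency for a factor divided by the same hexamer's frequency in the tag-only sample. Barcoded, bead-captured GST fusions of human transcription factors made in yeast were pooled with that sample and incubated with 200 nmole of a random double-stranded 16-mer DNA library in Tris/NaCl/DTT/glycerol buffer at room temperature for 30 min. Washing, 0.1% formaldehyde crosslinking, proximity ligation, PCR and Illumina NextSeq500 sequencing followed.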

For the next experiment, the target named is T2, ERG (Homo sapiens, UniProt P11308 1-479).
T2 sequence: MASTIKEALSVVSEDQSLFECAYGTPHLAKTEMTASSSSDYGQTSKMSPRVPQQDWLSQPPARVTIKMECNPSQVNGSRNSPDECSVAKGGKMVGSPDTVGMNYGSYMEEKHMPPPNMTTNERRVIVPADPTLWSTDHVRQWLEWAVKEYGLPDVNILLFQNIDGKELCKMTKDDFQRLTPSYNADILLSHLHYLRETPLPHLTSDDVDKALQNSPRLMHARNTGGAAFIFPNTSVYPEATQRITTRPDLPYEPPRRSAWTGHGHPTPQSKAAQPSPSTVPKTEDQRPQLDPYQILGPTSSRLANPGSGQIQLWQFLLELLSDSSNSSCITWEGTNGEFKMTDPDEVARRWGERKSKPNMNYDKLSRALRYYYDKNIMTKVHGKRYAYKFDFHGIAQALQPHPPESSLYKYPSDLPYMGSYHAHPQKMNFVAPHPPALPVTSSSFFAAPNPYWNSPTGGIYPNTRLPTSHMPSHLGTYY
The gist of the method: as §1

The target of a further experiment is T3, EHF (Homo sapiens, UniProt Q9NZC4 1-300).
T3 sequence: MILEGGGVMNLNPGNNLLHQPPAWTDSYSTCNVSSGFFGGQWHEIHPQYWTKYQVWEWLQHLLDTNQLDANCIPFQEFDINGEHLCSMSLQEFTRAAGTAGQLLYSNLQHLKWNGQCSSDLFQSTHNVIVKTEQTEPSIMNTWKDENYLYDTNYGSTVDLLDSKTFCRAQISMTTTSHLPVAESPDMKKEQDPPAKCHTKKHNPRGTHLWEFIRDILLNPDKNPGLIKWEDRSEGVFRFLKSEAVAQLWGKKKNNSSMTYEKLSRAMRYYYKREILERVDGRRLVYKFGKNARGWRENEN
In outline: as §1

The target of a further experiment is SPI1 (Homo sapiens, UniProt P17947 1-270). The gist of the method: as §1
The next experiment concerns the target T4, ELK3 (Homo sapiens, UniProt P41970 1-407).
T4 sequence: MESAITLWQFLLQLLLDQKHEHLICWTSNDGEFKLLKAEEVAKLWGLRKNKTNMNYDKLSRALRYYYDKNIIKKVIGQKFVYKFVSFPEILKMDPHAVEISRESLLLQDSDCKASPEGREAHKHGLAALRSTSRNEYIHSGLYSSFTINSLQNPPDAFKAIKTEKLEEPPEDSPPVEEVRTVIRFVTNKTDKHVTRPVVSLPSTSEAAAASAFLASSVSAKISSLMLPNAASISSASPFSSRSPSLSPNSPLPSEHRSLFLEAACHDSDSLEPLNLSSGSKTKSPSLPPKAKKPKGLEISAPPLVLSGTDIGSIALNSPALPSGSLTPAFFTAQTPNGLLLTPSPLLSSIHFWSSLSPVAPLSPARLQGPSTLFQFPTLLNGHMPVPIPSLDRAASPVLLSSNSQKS
The gist of the method: as §1

A further experiment addresses T5, SPIC (Homo sapiens, UniProt Q8N5J4 1-248).
T5 sequence: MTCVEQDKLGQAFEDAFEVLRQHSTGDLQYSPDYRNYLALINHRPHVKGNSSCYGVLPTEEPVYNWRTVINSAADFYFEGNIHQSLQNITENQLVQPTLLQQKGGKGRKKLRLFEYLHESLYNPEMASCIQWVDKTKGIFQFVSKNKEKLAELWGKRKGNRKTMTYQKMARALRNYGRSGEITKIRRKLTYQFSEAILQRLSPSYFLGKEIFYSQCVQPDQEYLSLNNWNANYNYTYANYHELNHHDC
In outline: as §1

Another experiment has as its target ELF4 (Homo sapiens, UniProt Q99607 1-663). The gist of the method: as §1
A further experiment addresses T6, ELK4 (Homo sapiens, UniProt P28324-2 1-405).
T6 sequence: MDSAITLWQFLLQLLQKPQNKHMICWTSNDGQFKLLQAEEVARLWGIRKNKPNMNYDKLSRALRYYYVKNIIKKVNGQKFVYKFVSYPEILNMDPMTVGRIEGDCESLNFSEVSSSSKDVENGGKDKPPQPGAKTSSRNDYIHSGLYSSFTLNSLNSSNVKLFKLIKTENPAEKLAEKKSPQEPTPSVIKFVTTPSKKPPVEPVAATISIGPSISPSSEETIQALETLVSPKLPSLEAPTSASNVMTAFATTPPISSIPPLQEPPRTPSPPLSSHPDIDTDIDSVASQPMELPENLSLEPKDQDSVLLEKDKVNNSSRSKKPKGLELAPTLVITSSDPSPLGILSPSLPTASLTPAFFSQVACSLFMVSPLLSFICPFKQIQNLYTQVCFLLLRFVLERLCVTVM
The gist of the method:
as §1

In another experiment the target is T7, ELF3 (Homo sapiens, UniProt P78545 1-371).
T7 sequence: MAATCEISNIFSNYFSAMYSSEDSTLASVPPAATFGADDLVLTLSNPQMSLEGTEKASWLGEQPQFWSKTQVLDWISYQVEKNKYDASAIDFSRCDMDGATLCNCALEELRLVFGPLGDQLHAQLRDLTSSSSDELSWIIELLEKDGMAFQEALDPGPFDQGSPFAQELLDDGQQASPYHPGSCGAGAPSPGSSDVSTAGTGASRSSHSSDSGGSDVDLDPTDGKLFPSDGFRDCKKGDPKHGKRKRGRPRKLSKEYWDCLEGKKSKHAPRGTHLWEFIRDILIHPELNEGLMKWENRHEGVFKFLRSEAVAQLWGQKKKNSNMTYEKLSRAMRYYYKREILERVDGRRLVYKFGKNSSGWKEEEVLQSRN
The gist of the method:
as §1

The target of a further experiment is ETV1 (Homo sapiens, UniProt P50549 1-477). In outline: as §1
For a further experiment, the target named is T8, ERF (Homo sapiens, UniProt P50548 1-548).
T8 sequence: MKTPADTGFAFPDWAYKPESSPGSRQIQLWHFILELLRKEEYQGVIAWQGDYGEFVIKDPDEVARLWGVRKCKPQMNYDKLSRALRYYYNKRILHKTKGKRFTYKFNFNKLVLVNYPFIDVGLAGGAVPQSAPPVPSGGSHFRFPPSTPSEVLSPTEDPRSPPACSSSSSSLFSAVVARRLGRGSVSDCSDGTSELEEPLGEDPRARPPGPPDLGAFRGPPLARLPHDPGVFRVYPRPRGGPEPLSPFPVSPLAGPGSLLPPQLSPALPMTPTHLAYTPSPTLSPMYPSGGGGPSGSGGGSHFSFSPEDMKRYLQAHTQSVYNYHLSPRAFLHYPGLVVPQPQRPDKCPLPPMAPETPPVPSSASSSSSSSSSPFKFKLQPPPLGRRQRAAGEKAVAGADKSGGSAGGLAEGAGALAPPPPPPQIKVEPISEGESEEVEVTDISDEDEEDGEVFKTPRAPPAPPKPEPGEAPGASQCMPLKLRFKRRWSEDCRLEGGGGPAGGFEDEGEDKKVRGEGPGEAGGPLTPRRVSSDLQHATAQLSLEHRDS
The gist of the method:
as §1

The target of a further experiment is T9, SPDEF (Homo sapiens, UniProt O95238 1-335).
T9 sequence: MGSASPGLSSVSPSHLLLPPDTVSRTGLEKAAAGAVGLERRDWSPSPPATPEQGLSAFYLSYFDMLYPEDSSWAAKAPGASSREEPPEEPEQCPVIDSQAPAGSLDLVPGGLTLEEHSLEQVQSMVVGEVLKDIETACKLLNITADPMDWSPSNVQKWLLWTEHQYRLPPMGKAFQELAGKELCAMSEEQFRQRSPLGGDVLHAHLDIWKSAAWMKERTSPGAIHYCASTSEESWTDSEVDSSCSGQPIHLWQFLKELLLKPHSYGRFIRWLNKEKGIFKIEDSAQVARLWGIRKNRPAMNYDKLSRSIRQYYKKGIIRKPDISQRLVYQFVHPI
In outline:
as §1

A further experiment has as its target T10, ETV7 (Homo sapiens, UniProt Q9Y603 1-341).
T10 sequence: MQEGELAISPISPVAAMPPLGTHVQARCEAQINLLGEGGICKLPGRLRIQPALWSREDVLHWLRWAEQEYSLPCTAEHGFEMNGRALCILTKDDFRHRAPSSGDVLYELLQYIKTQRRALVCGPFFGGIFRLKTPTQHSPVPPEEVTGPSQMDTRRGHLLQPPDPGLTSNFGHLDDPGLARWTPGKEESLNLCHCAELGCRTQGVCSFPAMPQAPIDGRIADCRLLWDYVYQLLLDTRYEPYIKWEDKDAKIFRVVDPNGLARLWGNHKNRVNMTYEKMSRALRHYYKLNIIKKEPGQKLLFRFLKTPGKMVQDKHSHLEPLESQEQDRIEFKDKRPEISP
In outline: as §1

For another experiment, the target named is ETV6 (Homo sapiens, UniProt P41212 1-452). The gist of the method:
as §1

ETV6, sequence (P41212 whole entry): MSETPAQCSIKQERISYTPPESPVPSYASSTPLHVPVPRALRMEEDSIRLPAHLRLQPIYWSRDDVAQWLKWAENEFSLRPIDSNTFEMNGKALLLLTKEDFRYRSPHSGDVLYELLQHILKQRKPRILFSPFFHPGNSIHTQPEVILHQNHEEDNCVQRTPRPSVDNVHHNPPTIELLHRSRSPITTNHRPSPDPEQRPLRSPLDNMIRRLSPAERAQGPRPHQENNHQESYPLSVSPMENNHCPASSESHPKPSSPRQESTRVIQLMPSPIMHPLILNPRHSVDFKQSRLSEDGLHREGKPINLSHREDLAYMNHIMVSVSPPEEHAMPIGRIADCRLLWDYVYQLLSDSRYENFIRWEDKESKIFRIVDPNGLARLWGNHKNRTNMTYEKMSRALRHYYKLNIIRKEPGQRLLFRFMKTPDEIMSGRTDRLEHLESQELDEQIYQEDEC
ELF4, sequence (Q99607 whole entry): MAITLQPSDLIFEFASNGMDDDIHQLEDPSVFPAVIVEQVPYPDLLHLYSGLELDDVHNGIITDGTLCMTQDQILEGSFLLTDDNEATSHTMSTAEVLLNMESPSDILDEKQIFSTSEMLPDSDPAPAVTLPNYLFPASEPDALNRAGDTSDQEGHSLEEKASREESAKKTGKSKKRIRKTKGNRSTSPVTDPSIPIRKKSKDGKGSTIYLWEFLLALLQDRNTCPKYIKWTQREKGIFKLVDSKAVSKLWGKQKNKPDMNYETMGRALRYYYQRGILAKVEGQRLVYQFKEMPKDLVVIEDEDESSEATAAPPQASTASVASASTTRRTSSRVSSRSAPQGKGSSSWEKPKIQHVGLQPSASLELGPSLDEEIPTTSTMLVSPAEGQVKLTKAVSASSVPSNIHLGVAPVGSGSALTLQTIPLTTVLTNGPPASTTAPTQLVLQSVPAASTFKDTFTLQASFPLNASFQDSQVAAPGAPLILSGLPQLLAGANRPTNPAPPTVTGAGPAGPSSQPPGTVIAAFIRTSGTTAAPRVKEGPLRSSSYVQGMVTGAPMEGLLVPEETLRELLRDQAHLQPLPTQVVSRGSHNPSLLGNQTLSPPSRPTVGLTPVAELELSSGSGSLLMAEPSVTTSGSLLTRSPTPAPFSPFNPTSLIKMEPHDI
ETV1, sequence (P50549 whole entry): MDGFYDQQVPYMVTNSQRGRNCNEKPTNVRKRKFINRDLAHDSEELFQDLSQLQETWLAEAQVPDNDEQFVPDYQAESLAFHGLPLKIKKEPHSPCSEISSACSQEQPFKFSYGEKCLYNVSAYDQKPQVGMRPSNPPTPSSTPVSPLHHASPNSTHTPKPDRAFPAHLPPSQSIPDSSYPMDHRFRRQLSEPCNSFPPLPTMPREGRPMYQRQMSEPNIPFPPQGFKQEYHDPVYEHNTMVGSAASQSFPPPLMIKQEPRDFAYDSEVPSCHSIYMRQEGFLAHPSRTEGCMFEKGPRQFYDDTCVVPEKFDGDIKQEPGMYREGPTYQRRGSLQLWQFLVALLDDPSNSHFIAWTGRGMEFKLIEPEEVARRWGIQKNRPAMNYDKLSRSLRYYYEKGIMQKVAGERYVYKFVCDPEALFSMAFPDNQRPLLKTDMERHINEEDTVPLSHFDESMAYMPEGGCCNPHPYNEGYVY

In the case of GTCACG, the binding signal was 1.09 fold enrichment (6-mer frequency, TF over GST control) with FLI1; 1.06 fold enrichment (6-mer frequency, TF over GST control) in the experiment with ERG; 1.07 fold enrichment (6-mer frequency, TF over GST control) in the experiment with EHF; 1.05 fold enrichment (6-mer frequency, TF over GST control) with SPI1; 1.02 fold enrichment (6-mer frequency, TF over GST control) with ELK3; 1.04 fold enrichment (6-mer frequency, TF over GST control) with SPIC. Besides, the binding signal in the experiment with ELF4 was 1.07 fold enrichment (6-mer frequency, TF over GST control); with ELK4, 1.08 fold enrichment (6-mer frequency, TF over GST control); with ELF3 it was 1.02 fold enrichment (6-mer frequency, TF over GST control); in the experiment with ETV1 it was 1.1 fold enrichment (6-mer frequency, TF over GST control); with ERF it was 1.08 fold enrichment (6-mer frequency, TF over GST control); with SPDEF, 1.02 fold enrichment (6-mer frequency, TF over GST control). Further, the binding signal in the experiment with ETV7 is 1.04 fold enrichment (6-mer frequency, TF over GST control); with ETV6 it was 1.04 fold enrichment (6-mer frequency, TF over GST control).

The values above are taken from PMC7862700, “An all-to-all approach to the identification of sequence-specific readers for epigenetic DNA modifications on cytosine”.
